Data on five compounds can be found in PubChem BioAssay.

Experiment [1] relates to Plasmodium falciparum Sir2 (PF13_0152, Sir2A). The experiment can be described thus: pfSir2 binders on small-molecule microarrays, primary screen, biochemical, small-molecule microarray, 635 nm fluorescence (AID 1098).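 Further: score merges spot fluorescence intensity with its signal-to-noise ratio.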 The note with it: small-molecule microarray binding, fluorescence 635 nm; higher = more signal.
Experiment [2] in a line: small-molecule microarray binders of probe aDKK1, primary screen, biochemical, biotinylated probe, 635/667 nm fluorescence (AID 1099).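 Further: score merges 667nm spot fluorescence with signal to noise across triplicate slides.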 The note with it: higher = more signal.
A short description of experiment [3]: small-molecule microarray binders of probe aCHRDL2, primary screen, biochemical, biotinylated probe, 635/667 nm fluorescence (AID 1100). The note with it: higher = more signal.
The nature of experiment [4]: splicing luciferase reporter signal modulators, primary screen, spliceosome inhibition project, cell-based, HEK293, splice +/- reporter (AID 1101).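 Further: HEK293 cells carrying a splicing-competent luciferase reporter gene; test concentration not given here.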 The note with it: luminescence, 24 h, higher = more signal, called active from +8 up or from −8 down. On the technique in general: Reporter assays use an easily measured gene product as a stand-in for the process of interest.

Experiment [5] deals with Fibroblast growth factor 10 (Homo sapiens) (UniProt O15520). The experiment can be described thus: FGF10 binders on small-molecule microarrays, primary screen, biochemical, small-molecule microarray, 635 nm fluorescence (AID 1102). As to conditions: FGF10 binding, fluorescence 635 nm, higher = more signal.
Experiment [6] deals with glycogen synthase kinase-3 (GSK3A per assay name; protocol says GSK3B). Put plainly: GSK3 binders on small-molecule microarrays, primary screen, biochemical, small-molecule microarray, 635 nm fluorescence, GSK3A (AID 1103). Further: the record names both GSK3A and GSK3B. As to conditions: small-molecule microarray binding, fluorescence 635 nm; higher = more signal.
The target of experiment [7] is Epidermal growth factor receptor (Homo sapiens) (UniProt P00533). The experiment can be described thus: EGFR binders on small-molecule microarrays, primary screen, biochemical, small-molecule microarray, 635 nm fluorescence (AID 1104).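 Further: score merges 667 nm emission intensity with spot signal to noise over triplicate slides.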 As to conditions: EGFR binding, higher = more signal.
Experiment [8] has as its target Follistatin-related protein 3 (Homo sapiens) (UniProt O95633). The experiment can be described thus: FSTL3 binders on small-molecule microarrays, primary screen, biochemical, small-molecule microarray, 635 nm fluorescence (AID 1105).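 Further: score merges emission near 667 nm and signal to noise per printed spot across three slides.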 The note with it: FSTL3 binding, higher = more signal.
The target of experiment [9] is Dickkopf-related protein 1 (Homo sapiens) (UniProt O94907). Put plainly: DKK1 binders on small-molecule microarrays, primary screen, biochemical, small-molecule microarray, 635 nm fluorescence scan (AID 1106).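 Further: score merges emission near 667 nm with signal to noise over three replicate slides.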 As to conditions: DKK1 binding, higher = more signal.
The subject of experiment [10] is Inhibin beta A chain (activin A). The experiment can be described thus: INHBA (activin A) binders on microarrays, primary screen, biochemical, small-molecule microarray, 635 nm fluorescence scan (AID 1107).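 Further: mouse activin A protein probed at 4.33 µg/mL on printed slides; score merges bound-protein fluorescence near 667 nm with spot signal-to-noise.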 The note with it: small-molecule microarray binding, higher = more signal.
The subject of experiment [11] is Human papillomavirus type 1a protein E7 (residues 44-93). Put plainly: HPV1a E7 fragment binders on microarrays, primary screen, biochemical, small-molecule microarray, residues 44-93, 635 nm fluorescence (AID 1108).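 Further: E7 fragment applied at 1 µg/mL in TBST for 1 h at 4 C; score combines spot fluorescence with its signal to noise ratio.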 The note with it: small-molecule microarray binding, fluorescence 635 nm; higher = more signal.
Experiment [12] in a line: modulators of HCV replicon luciferase signal, primary screen, HCV replication inhibitor project, Huh7 cells, luciferase reporter (AID 1109).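 Further: huh7 hepatoma cells harbouring a luciferase neomycin HCV replicon reporter; luciferase luminescence as measure of HCV replicon replication; test concentration not given here.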 The note with it: 48 h, higher = more signal. A general note: In antiviral work, replicon cells carry a viral genome segment that copies itself.
For experiment [13], the target named is Left-right determination factor 2 (Homo sapiens) (UniProt O00292). Put plainly: LEFTY2 binders on small-molecule microarrays, primary screen, biochemical, small-molecule microarray, 635 nm fluorescence scan (AID 1110). The note with it: LEFTY2 binding, higher = more signal.
The target in experiment [14] is Calmodulin-1 (Homo sapiens) (UniProt P0DP23). Put plainly: CALM1 binders on microarrays, EGTA buffer, profiling panel, biochemical, small-molecule microarray, Cy5-labelled CALM1 (AID 1111).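 Further: labelled calmodulin applied in Tris saline Tween buffer holding calcium plus EGTA and DTT.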 As to conditions: Cy5-CALM1 binding fluorescence, higher = more signal.
Experiment [15] shares this target. Put plainly: calcium-bound CALM1 binders on microarrays, profiling panel, artefact control for SMM control-protein annotation, biochemical, small-molecule microarray, Cy5-labelled CALM1, plus calcium (AID 1112).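 Further: score merges spot fluorescence with signal to noise from triplicate slides.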 As to conditions: Cy5-CALM1 binding fluorescence, higher = more signal.
A short description of experiment [16]: small-molecule microarray binders of probe aWnt5a, primary screen, biochemical, biotinylated probe, 635/667 nm fluorescence (AID 1113).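 Further: score merges 667 nm fluorescence intensity with signal-to-noise per printed feature.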 The note with it: higher = more signal.
Experiment [17] can be described thus: small-molecule microarray binders of probe aShh, primary screen, biochemical, biotinylated probe, 635/667 nm fluorescence (AID 1114).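 Further: probe is biotin-labelled aShh protein from a stem cell growth factor screen; measures binding of labelled protein to compounds printed on the slide; score merges feature fluorescence at 667 nm with signal-to-noise.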 As to conditions: higher = more signal.
Experiment [18] in a line: small-molecule microarray binders of probe aNog, primary screen, biochemical, biotinylated probe, 635/667 nm fluorescence (AID 1115).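 Further: probe is biotinylated aNog protein used at 0.15 µg/mL for 1 h at 4 C; z-score combines 667 nm fluorescence of each spot with its signal to noise.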 The note with it: higher = more signal.
Experiment [19] addresses Torsin-1A-interacting protein 1 (Homo sapiens) (UniProt Q5JTV8). Put plainly: LAP1 binders from COS7 cell lysate, primary screen, small-molecule microarray, 635/667 nm fluorescence (AID 1116). As to conditions: COS7-hLAP1 lysate binding, 635 nm fluorescence, higher = more signal.
Experiment [20] concerns the target Alpha-bungarotoxin (Bungarus multicinctus) (UniProt P60615). The experiment can be described thus: alpha-bungarotoxin binders on microarray, profiling panel, artefact control for SMM control protein annotation, biochemical, small-molecule microarray, Alexa647 label, 635/667 nm fluorescence (AID 1117). As to conditions: alpha-BTX-A647 binding fluorescence, higher = more signal.

Calls of active or inactive are those of the source.

Follistatin-related protein 3 (Homo sapiens), sequence (O95633 whole entry, looked up): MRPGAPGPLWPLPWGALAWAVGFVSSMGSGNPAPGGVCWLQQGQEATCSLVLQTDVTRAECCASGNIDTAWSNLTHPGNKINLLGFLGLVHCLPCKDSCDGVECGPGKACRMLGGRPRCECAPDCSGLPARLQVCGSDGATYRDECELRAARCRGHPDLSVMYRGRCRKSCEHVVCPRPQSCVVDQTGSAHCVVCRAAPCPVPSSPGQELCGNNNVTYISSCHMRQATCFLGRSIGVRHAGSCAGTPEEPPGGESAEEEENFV
Alpha-bungarotoxin (Bungarus multicinctus), sequence (P60615 whole entry, looked up): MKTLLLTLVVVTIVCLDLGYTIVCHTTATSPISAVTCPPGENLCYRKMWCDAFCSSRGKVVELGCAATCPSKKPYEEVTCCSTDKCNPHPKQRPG
Left-right determination factor 2 (Homo sapiens), sequence (O00292 whole entry, looked up): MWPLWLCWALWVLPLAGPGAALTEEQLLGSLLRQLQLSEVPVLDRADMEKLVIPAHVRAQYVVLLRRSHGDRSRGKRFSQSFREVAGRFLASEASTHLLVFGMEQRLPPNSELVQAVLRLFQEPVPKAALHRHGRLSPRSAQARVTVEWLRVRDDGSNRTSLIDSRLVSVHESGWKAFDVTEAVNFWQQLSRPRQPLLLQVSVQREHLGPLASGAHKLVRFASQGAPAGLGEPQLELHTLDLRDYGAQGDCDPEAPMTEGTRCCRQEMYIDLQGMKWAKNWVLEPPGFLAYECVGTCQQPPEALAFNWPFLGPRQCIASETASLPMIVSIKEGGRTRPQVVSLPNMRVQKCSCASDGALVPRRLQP
Epidermal growth factor receptor (Homo sapiens), sequence (P00533 whole entry, looked up): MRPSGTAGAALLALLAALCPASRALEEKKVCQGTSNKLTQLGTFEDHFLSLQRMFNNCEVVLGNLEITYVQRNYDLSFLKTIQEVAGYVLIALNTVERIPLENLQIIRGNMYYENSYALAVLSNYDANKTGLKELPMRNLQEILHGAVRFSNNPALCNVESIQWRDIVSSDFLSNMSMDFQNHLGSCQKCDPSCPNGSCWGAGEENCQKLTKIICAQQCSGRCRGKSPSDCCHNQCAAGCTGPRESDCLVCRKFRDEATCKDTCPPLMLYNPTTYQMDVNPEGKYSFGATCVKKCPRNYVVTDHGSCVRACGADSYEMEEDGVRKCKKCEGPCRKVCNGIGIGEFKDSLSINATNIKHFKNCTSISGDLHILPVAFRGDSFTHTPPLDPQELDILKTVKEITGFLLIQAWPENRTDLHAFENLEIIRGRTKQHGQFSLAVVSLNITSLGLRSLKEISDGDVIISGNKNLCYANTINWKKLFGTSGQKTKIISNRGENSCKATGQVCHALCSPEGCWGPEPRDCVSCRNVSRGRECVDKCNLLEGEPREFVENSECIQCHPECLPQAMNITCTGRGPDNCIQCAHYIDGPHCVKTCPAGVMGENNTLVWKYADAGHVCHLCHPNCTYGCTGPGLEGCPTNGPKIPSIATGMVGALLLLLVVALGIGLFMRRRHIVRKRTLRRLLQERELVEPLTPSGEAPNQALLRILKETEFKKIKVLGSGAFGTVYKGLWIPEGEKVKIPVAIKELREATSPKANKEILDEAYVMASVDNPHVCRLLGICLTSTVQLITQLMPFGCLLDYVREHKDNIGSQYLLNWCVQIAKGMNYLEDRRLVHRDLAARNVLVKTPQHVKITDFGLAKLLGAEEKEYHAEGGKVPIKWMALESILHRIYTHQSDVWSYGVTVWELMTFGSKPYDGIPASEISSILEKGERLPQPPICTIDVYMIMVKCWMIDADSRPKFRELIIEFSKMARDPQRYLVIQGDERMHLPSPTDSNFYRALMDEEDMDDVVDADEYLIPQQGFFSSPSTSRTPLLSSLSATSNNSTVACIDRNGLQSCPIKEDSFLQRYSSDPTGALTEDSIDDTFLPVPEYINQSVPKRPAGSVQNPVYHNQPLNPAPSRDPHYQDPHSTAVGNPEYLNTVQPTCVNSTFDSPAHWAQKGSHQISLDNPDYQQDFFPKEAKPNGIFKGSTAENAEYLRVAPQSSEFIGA
Torsin-1A-interacting protein 1 (Homo sapiens), sequence (Q5JTV8 whole entry, looked up): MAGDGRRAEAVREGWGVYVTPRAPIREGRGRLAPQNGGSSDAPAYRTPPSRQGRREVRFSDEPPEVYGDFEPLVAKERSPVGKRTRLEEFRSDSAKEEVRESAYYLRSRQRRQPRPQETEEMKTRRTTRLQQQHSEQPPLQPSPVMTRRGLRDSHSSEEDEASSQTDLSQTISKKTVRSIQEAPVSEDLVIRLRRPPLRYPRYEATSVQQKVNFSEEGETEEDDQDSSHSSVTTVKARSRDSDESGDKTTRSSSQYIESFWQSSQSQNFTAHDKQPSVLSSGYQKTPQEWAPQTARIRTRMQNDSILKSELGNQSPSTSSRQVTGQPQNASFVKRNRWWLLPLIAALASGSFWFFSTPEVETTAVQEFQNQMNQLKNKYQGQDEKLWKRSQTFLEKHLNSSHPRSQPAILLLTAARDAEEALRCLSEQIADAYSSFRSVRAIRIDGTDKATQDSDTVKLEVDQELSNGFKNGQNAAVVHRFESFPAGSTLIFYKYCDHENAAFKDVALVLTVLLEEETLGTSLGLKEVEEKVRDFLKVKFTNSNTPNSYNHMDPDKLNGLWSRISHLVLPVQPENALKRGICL
Fibroblast growth factor 10 (Homo sapiens), sequence (O15520 whole entry, looked up): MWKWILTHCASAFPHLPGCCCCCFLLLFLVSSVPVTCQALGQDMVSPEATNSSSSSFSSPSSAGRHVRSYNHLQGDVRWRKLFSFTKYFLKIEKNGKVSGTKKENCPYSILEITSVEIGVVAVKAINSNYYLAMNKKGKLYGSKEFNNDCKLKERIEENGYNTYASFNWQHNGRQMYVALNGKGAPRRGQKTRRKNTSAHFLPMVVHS
Dickkopf-related protein 1 (Homo sapiens), sequence (O94907 whole entry, looked up): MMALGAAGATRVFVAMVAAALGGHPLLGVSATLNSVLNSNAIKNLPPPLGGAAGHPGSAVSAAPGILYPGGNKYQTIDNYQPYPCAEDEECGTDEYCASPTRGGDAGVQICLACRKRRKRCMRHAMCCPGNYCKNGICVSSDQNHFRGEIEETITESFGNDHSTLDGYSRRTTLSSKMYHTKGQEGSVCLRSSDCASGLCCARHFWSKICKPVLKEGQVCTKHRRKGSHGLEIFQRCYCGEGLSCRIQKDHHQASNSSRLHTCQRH

In the case of `COC(=O)[C@@]1(CCC(=O)OC(C)(C)C)COC(c2ccc(OCCCO)cc2)=N1`, the composite z-score was -1.07 in experiment [1]; 0.623 in experiment [2]; 1.18 in experiment [3]; -1.2 in experiment [5]; -1.19 in experiment [6]; -1.82 in experiment [7]. The composite z-score in experiment [8] was -2.47; in [9], -2.17; in experiment [10], -0.0726; in experiment [11] it was -1.42; in experiment [13] it was -1.57; in experiment [14] it was -0.683. The composite z-score in experiment [15] was 0.674; in experiment [16], -0.197; in experiment [17], -0.0626; in [18] it was 0.424; in experiment [19] it was -0.123; in [20], -0.741. Further, the z-score was -0.493 (inactive) in experiment [4] and 0.136 in experiment [12].
`COc1ccc(C#Cc2ccc3c(c2)[C@]2(C(=O)N3)[C@H](c3ccc(O)cc3)N3[C@H](c4ccccc4)[C@H](c4ccccc4)OC(=O)[C@H]3[C@@H]2C(=O)N2CCN(c3ncccn3)CC2)cc1`: the composite z-score worked out at 0.595 in experiment [1]; 0.762 in experiment [2]; 0.657 in experiment [3]; 0.388 in experiment [5]; 0.424 in experiment [6]; 0.0077 in experiment [7]. In addition, the composite z-score was 0.219 in [8]; -0.0775 in [9]; 0.0381 in experiment [10]; 0.778 in [11]; -0.0042 in experiment [13]; 1.95 in experiment [14]. In addition, the composite z-score is 0.707 in experiment [15]; 0.0236 in experiment [16]; 0.842 in [17]; 0.353 in experiment [18]; 1.28 in experiment [19]; 1.75 in experiment [20]. Further, the z-score was -0.835 (inactive) in experiment [4] and -1.15 in experiment [12].
Regarding `Cc1ccc(S[C@]2(C(=O)NCC(C)C)CC(=O)N(C(C)C)[C@@H]2c2ccc(CO)cc2)cc1`, the composite z-score was 0.0739 in experiment [1]; 0.457 in experiment [2]; 0.696 in experiment [3]; -0.475 in experiment [5]; -0.771 in experiment [6]; -0.33 in experiment [7]. Further, the composite z-score was -0.196 in experiment [8]; -0.574 in experiment [9]; 0.727 in experiment [10]; -0.962 in [11]; -0.594 in experiment [13]; -0.886 in [14]. Moreover, the composite z-score in experiment [15] is 0.134; in experiment [16], -0.124; in [17] it was -0.137; in experiment [18], -0.163; in experiment [19], 0.623; in experiment [20], -1.11. Further, the z-score is -0.982 (inactive) in experiment [4] and -0.725 in [12].
As to `CCOC(=O)C[C@H]1[C@H](OC(=O)Cc2ccc3c(c2)OCO3)[C@@H](NC(=O)c2ccc3ccccc3c2)c2cc(OCCCO)ccc2N1C(=O)c1ccc2ccccc2n1`, the composite z-score in [1] was 0.114; in [2] it was -0.0522; in experiment [3], -0.0322; in experiment [5] it was 0.18; in experiment [6], 0.0646; in experiment [7], 0.118. For the same compound, the composite z-score in experiment [8] is 0.161; in experiment [9], 0.121; in experiment [10], 0.0739; in experiment [11], -0.13; in experiment [13], 0.0822; in [14], 1.05. Further, the composite z-score in experiment [15] is 0.691; in [16], -0.124; in experiment [17], -0.0769; in experiment [18] it was -0.171; in experiment [19], 1.15; in [20], 1.15. The z-score was -3.47 (inactive) in experiment [4] and -1.43 in experiment [12].
Turning to `COc1ccc([Si](C)(C)[C@H]2[C@H](CC(=O)N(CCO)Cc3ccccc3)O[C@@]3(C(=O)N(Cc4ccc(N5CCOC5=O)cc4)c4ccccc43)[C@@H]2C)cc1`, the composite z-score in experiment [1] was 0.614; in experiment [2] it was 0.0402; in [3], 0.32; in experiment [5], 0.286; in [6], -0.137; in experiment [7], 0.109. The composite z-score in experiment [8] amounted to 0.276; in experiment [9] it was 0.512; in [10] it was 0.6; in [11] it was 0.162; in [13], 0.23; in experiment [14], 0.228. Besides, the composite z-score is 0.342 in [15]; -0.0944 in experiment [16]; 0.493 in experiment [17]; 0.473 in experiment [18]; 0.639 in [19]; 1.02 in experiment [20]. Further, the z-score is -1.56 (inactive) in [4] and -2.94 in experiment [12].
